Inconclusive results are not listed. The source made the active and inactive calls. Calls follow the shape of the dose curve; as a rule, active = well fitted curve in the direction sought with a large enough effect; inconclusive = small, poorly fitted or top-dose-only effect, or another doubt; inactive = no such curve, though single readings can be large; an effect the other way counts as inactive or inconclusive.
How the values were obtained:
NIH3T3 = experiment: qHTS assay to identify novel small-molecules to repurpose for Merkel cell carcinoma treatment (AID 1296009); conditions: MCC and control cell lines, CellTiter-Glo viability, 72 h; at 44.8 µM (top of the series) unless noted; also: nearly all actives have a fitted effect of over 60% in size
Summary of the method: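 Cells were treated for 72 hr at 37 degree celsius with compounds in 8- or 11-point dose response. Viability was read by CellTiter-Glo luminescence, normalized to no-cell (cytotoxicity) and DMSO controls.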

C33A = experiment: Primary qHTS to identify gynecologic anti-cancer compounds using libraries of approved drugs and bioactive compounds (AID 1345084); conditions: Gynecologic cancer cell panel viability, ATPlite luminescence, 48 h; series mostly up to 57.5 µM; also: nearly all actives have a fitted effect of over 55% in size; also: potency is read from the fitted curve at half-maximal effect
Summary of the method: (§1)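 Luminescence from the ATPlite ATP-monitoring reagent indicates viable cell number; lower signal means cytotoxicity. Cells received compound 16 h after seeding and were exposed for 48 h across five concentrations.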

CAOV3 = experiment: as above; conditions: Gynecologic cancer cell panel viability, ATPlite luminescence, 48 h; series mostly up to 57.5 µM
Summary of the method: as §1

CASKI = experiment: as above; conditions: Gynecologic cancer cell panel viability, ATPlite luminescence, 48 h; series mostly up to 57.5 µM
Summary of the method: as §1

Es-2 = experiment: as above; conditions: Gynecologic cancer cell panel viability, ATPlite luminescence, 48 h; series mostly up to 57.5 µM
Summary of the method: as §1

HeLa = experiment: as above; conditions: Gynecologic cancer cell panel viability, ATPlite luminescence, 48 h; series mostly up to 57.5 µM
Summary of the method: as §1

Hek293T = experiment: as above; conditions: Gynecologic cancer cell panel viability, ATPlite luminescence, 48 h, control line for the selectivity index; series mostly up to 57.5 µM
Summary of the method: as §1

JEG-3 = experiment: as above; conditions: Gynecologic cancer cell panel viability, ATPlite luminescence, 48 h; series mostly up to 57.5 µM
Summary of the method: as §1

Measured: Potency

CC(C)(OC1OC(CO)C(O)C(O)C1O)C1CCC(O)(CO)C2CC(=O)C(C)(O)C2C1 (configuration not stated)
inactive: NIH3T3 inactive [at 17.4 µM] | C33A | CAOV3 | CASKI | Es-2 | HeLa | Hek293T | JEG-3

Cc1onc(-c2c(Cl)cccc2Cl)c1CC(=O)NCc1ccc(OCC(F)(F)F)nc1
inactive: all assays above

CC1(C)C=Cc2c(ccc3c2[N+]([O-])=C2C3(O)CC34NC(=O)C5(CCCN5C3=O)CC4C2(C)C)O1 (configuration not stated)
inactive: NIH3T3 inactive [at 17.4 µM] | C33A | CAOV3 | CASKI | Es-2 | HeLa | Hek293T | JEG-3

Oc1ccc(CC2NCCc3cc(O)c(O)cc32)cc1 (configuration not stated)
inactive: all assays above

C=C(C)[C@@H]1CC[C@]2(CO)CC[C@]3(C)[C@H](CC[C@@H]4[C@@]5(C)CC[C@H](O)C(C)(C)[C@@H]5CC[C@]43C)[C@@H]12
inactive: NIH3T3 inactive [at 17.4 µM] | C33A | CAOV3 | CASKI | Es-2 | HeLa | Hek293T | JEG-3

Nc1nc2c(nc(Sc3ccc(Cl)cc3)n2[C@@H]2O[C@@H]3COP(=O)(O)O[C@H]3[C@H]2O)c(=O)[nH]1
inactive: all assays above

C=CC(C)(O)CC/C=C(\C)C(=O)O[C@@H]1[C@@H](O)[C@H](OC(C)(C=C)CC/C=C(\C)C(=O)O)O[C@H](CO)[C@H]1OC(=O)/C(C)=C/CCC(C)(O)C=C (some centres not stated)
inactive: NIH3T3 inactive [at 17.4 µM] | C33A | CAOV3 | CASKI | Es-2 | HeLa | Hek293T | JEG-3

CC(C)C(O)(CO)CCO[C@@H]1O[C@H](CO[C@H]2OC[C@](O)(CO)[C@H]2O)[C@@H](O)[C@H](O)[C@H]1O (some centres not stated)
inactive: NIH3T3 inactive [at 17.4 µM] | C33A | CAOV3 | CASKI | Es-2 | HeLa | Hek293T | JEG-3

CC1=C(CCC(C)O[C@@H]2O[C@H](CO)[C@@H](O)[C@H](O)[C@H]2O)C(C)(C)CC(O)C1 (some centres not stated)
inactive: all assays above

CCNC(=O)OC1CCN(c2nncc3cc(OC)c(OC)cc23)CC1
inactive: all assays above

CN1C(=O)N(c2cc(Cl)cc(Cl)c2)C(=O)[C@@]1(C)Cc1ccc(Br)cc1
inactive: all assays above

COC(=O)[C@H](O)[C@H]1C(C)(C)[C@H](OC(C)=O)[C@@]2(O)C(=O)[C@]1(C)C1CC[C@]3(C)C(CC(=O)O[C@H]3c3ccoc3)[C@]13O[C@@H]32 (some centres not stated)
inactive: NIH3T3 inactive [at 17.4 µM] | C33A | CAOV3 | CASKI | Es-2 | HeLa | Hek293T | JEG-3

CC(=O)NCC1CN(c2ccc(-c3ccc(CNCc4cn[nH]n4)cc3)c(F)c2)C(=O)O1 (configuration not stated)
inactive: all assays above

Cc1occc1C(=O)n1ccnc1
inactive: all assays above

CC(C)[C@@H](C(=O)O)N1Cc2c(cc(O)c3c2O[C@]2(C3)[C@H](C)CCC3C(C)(C)[C@H](O)[C@H](O)C[C@@]32C)C1=O (some centres not stated)
inactive: NIH3T3 inactive [at 17.4 µM] | C33A | CAOV3 | CASKI | Es-2 | HeLa | Hek293T | JEG-3

CCCN(CCN1CCN(c2ccccc2OC)CC1)C1CCc2ncsc2C1 (configuration not stated)
inactive: all assays above

C=CC1(C)C=C2CC[C@H]3[C@@](C)(C(=O)O)CCC[C@]3(C)C2CC1 (some centres not stated)
inactive: all assays above

CC1=C2C(=O)C=C(CO)C2C2OC(=O)C(CS(=O)(=O)O)C2C(OC(=O)Cc2ccc(O)cc2)C1 (configuration not stated)
inactive: NIH3T3 inactive [at 17.4 µM] | C33A | CAOV3 | CASKI | Es-2 | HeLa | Hek293T | JEG-3

Cc1nc2cc(-c3cc(F)cc(C#N)c3)ccc2s1
inactive: all assays above

C=C1CCC2C(C)(C)CC(O)CC2(C)C1CCC(C)CCOC(=O)CCC(=O)O (configuration not stated)
inactive: NIH3T3 inactive [at 17.4 µM] | C33A | CAOV3 | CASKI | Es-2 | HeLa | Hek293T | JEG-3

O=C(Nc1cc(-c2ccccc2)nn1-c1ccccc1F)c1ccc([N+](=O)[O-])cc1
inactive: all assays above

O=C(/C=C/c1ccc(O)c(O)c1)O[C@H]1[C@H](OC2CCCCC2O)O[C@H](CO)[C@@H](O)[C@@H]1O (some centres not stated)
inactive: NIH3T3 inactive [at 17.4 µM] | C33A | CAOV3 | CASKI | Es-2 | Hek293T | JEG-3
active: HeLa 11.2 µM

CCCCCOC(=O)Nc1nc(=O)n(C2O[C@H](C)[C@@H](O)[C@H]2O)cc1F (some centres not stated)
inactive: all assays above

C=C1CCC2C(C)(C(=O)OC)CCCC2(C)C1CCC1=CCOC1=O (configuration not stated)
inactive: all assays above
